The values that follow come from paper PMC7862700, “An all-to-all approach to the identification of sequence-specific readers for epigenetic DNA modifications on cytosine”.

Assay in all cases: DAPPL (digital affinity profiling via proximity ligation, sequencing); 10 mM Tris-HCl pH 7.5, 50 mM NaCl, 1 mM DTT, 4% glycerol, room temperature, 30 min; GST-TFs on glutathione beads, 16-mer random dsDNA library, 0.1% formaldehyde crosslink after washing; high values mean tight binding
One test deals with T1, FEV (Homo sapiens, UniProt Q99581 1-238).
T1 sequence: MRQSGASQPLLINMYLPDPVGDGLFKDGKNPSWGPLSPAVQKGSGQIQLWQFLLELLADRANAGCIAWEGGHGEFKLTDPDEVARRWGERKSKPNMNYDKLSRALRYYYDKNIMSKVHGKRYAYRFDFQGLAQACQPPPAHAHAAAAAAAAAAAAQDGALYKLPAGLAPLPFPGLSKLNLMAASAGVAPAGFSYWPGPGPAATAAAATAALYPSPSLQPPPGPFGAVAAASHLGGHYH
Conditions: protein: recombinant; tags: N-terminal GST; dsDNA, one strand shown. The essentials: (§1)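 Binding signal is given per hexamer as its read frequency for a factor divided by its frequency in the tag-only sample. GST-fused human transcription factors were expressed in yeast, captured on glutathione beads, barcoded with DNA and pooled with that sample, then incubated with 200 nmole of a 16-mer random double-stranded DNA library in Tris/NaCl/DTT/glycerol buffer for 30 min at room temperature. The pools were then washed, crosslinked, proximity-ligated, amplified by PCR and sequenced on an Illumina NextSeq500.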

Another test has as its target ETV5 (Homo sapiens, UniProt P41161 1-510). Conditions: protein: recombinant; tags: N-terminal GST; dsDNA, one strand shown. The essentials:
as §1

The target in another test is HSF1 (Homo sapiens, UniProt Q00613 1-529). Conditions: protein: recombinant; tags: N-terminal GST; chain copies: 3; dsDNA, one strand shown. In outline: as §1
The target in another test is ELF4 (Homo sapiens, UniProt Q99607 1-663). Particulars: protein: recombinant; tags: N-terminal GST; dsDNA, one strand shown. In outline: as §1
The target in the next test is T2, ELK4 (Homo sapiens, UniProt P28324-2 1-405).
T2 sequence: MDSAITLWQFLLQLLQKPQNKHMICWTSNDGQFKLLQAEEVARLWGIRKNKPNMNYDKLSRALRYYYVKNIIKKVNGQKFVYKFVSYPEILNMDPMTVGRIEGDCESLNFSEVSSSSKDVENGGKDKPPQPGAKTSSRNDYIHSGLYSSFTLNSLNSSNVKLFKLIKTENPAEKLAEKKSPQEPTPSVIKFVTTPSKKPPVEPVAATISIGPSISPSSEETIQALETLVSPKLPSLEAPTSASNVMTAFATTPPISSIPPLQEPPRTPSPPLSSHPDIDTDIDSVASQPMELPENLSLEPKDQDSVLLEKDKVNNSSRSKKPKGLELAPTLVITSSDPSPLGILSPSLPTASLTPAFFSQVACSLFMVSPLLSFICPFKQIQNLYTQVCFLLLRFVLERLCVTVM
Particulars: protein: recombinant; tags: N-terminal GST; dsDNA, one strand shown. The essentials:
as §1

For another test, the target named is T3, ETV2 (Homo sapiens, UniProt O00321 1-342).
T3 sequence: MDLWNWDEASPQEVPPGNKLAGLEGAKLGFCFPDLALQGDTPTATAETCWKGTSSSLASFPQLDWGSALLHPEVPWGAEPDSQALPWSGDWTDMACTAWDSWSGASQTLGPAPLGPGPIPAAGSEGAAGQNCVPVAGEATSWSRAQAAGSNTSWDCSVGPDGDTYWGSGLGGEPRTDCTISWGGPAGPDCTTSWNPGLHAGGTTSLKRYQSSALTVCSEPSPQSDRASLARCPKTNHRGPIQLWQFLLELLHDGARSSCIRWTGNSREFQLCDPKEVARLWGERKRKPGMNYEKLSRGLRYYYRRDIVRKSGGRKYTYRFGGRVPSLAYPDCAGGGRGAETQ
Conditions: protein: recombinant; tags: N-terminal GST; dsDNA, one strand shown. The essentials: as §1

For another test, the target named is T4, ELF3 (Homo sapiens, UniProt P78545 1-371).
T4 sequence: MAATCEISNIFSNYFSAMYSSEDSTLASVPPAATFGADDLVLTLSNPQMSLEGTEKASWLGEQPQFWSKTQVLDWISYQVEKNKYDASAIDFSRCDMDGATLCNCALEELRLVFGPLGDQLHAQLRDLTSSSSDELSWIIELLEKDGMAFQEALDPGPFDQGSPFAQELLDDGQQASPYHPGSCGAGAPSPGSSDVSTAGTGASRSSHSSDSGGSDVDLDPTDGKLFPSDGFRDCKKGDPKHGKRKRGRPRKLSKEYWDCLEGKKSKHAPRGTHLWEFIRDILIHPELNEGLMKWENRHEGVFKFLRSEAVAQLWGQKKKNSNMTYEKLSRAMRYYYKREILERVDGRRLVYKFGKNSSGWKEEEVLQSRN
Conditions: protein: recombinant; tags: N-terminal GST; dsDNA, one strand shown. In outline: as §1

In another test the target is ETV1 (Homo sapiens, UniProt P50549 1-477). Conditions: protein: recombinant; tags: N-terminal GST; dsDNA, one strand shown. In outline: as §1
The next test addresses CRX (Homo sapiens, UniProt O43186 1-299). Particulars: protein: recombinant; tags: N-terminal GST; dsDNA, one strand shown. In outline: as §1

Chain of CRX (O43186 whole entry): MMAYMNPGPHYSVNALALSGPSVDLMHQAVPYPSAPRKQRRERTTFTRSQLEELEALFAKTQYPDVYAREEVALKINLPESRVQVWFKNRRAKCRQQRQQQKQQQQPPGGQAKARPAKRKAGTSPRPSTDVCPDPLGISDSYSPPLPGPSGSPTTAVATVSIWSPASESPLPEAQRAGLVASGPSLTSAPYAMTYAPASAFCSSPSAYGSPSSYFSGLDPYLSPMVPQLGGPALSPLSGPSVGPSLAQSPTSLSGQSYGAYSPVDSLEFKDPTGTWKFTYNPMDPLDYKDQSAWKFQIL
Chain of ETV1 (P50549 whole entry): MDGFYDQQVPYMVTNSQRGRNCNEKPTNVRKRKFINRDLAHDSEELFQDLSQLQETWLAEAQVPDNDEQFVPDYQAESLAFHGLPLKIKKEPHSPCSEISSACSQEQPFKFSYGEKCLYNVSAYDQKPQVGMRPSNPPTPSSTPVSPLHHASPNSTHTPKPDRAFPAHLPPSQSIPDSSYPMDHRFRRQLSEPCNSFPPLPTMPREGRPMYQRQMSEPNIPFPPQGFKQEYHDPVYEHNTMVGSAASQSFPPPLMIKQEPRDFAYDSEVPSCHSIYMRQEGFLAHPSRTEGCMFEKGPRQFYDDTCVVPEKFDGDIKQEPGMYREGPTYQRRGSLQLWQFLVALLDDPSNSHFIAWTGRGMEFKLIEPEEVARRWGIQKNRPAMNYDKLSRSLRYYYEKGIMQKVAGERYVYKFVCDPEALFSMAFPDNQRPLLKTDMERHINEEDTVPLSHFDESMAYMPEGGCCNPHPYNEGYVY
Chain of ETV5 (P41161 whole entry): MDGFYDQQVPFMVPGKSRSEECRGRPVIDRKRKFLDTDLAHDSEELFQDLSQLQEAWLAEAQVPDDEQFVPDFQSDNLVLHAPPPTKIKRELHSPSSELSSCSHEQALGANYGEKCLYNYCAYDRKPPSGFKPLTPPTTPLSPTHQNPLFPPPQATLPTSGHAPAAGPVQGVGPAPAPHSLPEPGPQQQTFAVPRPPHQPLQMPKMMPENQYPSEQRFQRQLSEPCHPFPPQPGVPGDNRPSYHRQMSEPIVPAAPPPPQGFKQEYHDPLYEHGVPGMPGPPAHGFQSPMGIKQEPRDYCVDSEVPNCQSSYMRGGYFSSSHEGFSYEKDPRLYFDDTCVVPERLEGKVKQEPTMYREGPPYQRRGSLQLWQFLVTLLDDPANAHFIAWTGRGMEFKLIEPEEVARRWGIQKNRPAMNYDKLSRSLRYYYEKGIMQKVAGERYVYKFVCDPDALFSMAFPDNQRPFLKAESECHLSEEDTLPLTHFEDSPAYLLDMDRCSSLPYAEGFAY
Chain of ELF4 (Q99607 whole entry): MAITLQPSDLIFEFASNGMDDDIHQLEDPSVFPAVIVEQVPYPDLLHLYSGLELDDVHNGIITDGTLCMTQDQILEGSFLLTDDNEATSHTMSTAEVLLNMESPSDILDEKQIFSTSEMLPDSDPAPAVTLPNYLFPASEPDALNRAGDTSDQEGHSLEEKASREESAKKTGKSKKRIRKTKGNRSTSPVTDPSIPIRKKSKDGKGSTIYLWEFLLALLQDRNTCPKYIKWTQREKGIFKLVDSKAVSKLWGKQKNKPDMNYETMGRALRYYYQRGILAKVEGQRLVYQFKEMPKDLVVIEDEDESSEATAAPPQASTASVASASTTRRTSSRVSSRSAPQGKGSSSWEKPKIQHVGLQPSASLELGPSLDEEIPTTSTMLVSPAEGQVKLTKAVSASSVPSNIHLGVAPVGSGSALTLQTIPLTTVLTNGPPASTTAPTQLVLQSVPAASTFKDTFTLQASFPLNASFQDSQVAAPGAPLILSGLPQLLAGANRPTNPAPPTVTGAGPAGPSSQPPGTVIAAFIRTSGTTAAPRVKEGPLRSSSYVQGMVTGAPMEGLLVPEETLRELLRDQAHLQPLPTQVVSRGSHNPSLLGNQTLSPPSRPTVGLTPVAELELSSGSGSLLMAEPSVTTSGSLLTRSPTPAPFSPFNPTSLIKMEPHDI
Chain of HSF1 (Q00613 whole entry): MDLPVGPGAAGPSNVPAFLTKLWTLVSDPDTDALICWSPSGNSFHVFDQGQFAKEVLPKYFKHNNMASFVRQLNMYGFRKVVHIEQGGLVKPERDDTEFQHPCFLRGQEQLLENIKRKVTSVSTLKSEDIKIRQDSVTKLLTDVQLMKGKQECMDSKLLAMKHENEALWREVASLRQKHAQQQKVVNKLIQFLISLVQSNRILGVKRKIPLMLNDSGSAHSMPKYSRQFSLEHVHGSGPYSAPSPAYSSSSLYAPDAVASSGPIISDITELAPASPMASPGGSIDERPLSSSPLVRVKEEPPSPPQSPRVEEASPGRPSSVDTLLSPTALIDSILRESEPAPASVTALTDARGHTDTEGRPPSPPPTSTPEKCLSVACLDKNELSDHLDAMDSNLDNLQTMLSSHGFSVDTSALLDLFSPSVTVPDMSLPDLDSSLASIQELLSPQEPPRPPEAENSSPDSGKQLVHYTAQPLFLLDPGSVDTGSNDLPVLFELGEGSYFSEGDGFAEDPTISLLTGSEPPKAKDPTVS

Turning to GCATTC, the binding signal was 1.08 fold enrichment (6-mer frequency, TF over GST control) in the test with FEV; 1.1 fold enrichment (6-mer frequency, TF over GST control) with ETV5; 1.17 fold enrichment (6-mer frequency, TF over GST control) with HSF1; 1.1 fold enrichment (6-mer frequency, TF over GST control) with ELF4; 1.05 fold enrichment (6-mer frequency, TF over GST control) with ELK4; 1.09 fold enrichment (6-mer frequency, TF over GST control) in the test with ETV2. The binding signal was 1.11 fold enrichment (6-mer frequency, TF over GST control) with ELF3 and 1.24 fold enrichment (6-mer frequency, TF over GST control) in the test with ETV1.
As to CTGGCC, the binding signal with FEV is 1.13 fold enrichment (6-mer frequency, TF over GST control); in the test with ETV5, 1.19 fold enrichment (6-mer frequency, TF over GST control); in the test with HSF1, 1.01 fold enrichment (6-mer frequency, TF over GST control); with ELF4 it was 1.2 fold enrichment (6-mer frequency, TF over GST control); with ELK4, 1.35 fold enrichment (6-mer frequency, TF over GST control); in the test with ETV2, 1.04 fold enrichment (6-mer frequency, TF over GST control). Also, the binding signal is 1 fold enrichment (6-mer frequency, TF over GST control) with ELF3 and 1.15 fold enrichment (6-mer frequency, TF over GST control) in the test with ETV1.
As to ATTGTC, the binding signal was 1.11 fold enrichment (6-mer frequency, TF over GST control) with FEV; 1.14 fold enrichment (6-mer frequency, TF over GST control) with ETV5; 1.04 fold enrichment (6-mer frequency, TF over GST control) with HSF1; 1.08 fold enrichment (6-mer frequency, TF over GST control) in the test with ELF4; 1.17 fold enrichment (6-mer frequency, TF over GST control) with ELK4; 1.14 fold enrichment (6-mer frequency, TF over GST control) in the test with ETV2. For the same sequence, the binding signal in the test with CRX was 1.06 fold enrichment (6-mer frequency, TF over GST control); with ETV1 it was 1.21 fold enrichment (6-mer frequency, TF over GST control).
Regarding GAATTG, the binding signal was 1.11 fold enrichment (6-mer frequency, TF over GST control) in the test with FEV; 1.18 fold enrichment (6-mer frequency, TF over GST control) in the test with ETV5; 1.06 fold enrichment (6-mer frequency, TF over GST control) with HSF1; 1.11 fold enrichment (6-mer frequency, TF over GST control) with ELF4; 1.04 fold enrichment (6-mer frequency, TF over GST control) with ELK4; 1.17 fold enrichment (6-mer frequency, TF over GST control) in the test with ELF3. Moreover, in the test with ETV1, the binding signal is 1.15 fold enrichment (6-mer frequency, TF over GST control).
Consider CTAGTA, for which the binding signal in the test with FEV is 1.04 fold enrichment (6-mer frequency, TF over GST control); with ETV5, 1.08 fold enrichment (6-mer frequency, TF over GST control); with HSF1, 1.86 fold enrichment (6-mer frequency, TF over GST control); in the test with ELF4 it was 1.07 fold enrichment (6-mer frequency, TF over GST control); in the test with ELK4, 1.09 fold enrichment (6-mer frequency, TF over GST control); with ETV2 it was 1.1 fold enrichment (6-mer frequency, TF over GST control). Further, the binding signal was 1.18 fold enrichment (6-mer frequency, TF over GST control) with ELF3; 1.38 fold enrichment (6-mer frequency, TF over GST control) in the test with CRX; 1.04 fold enrichment (6-mer frequency, TF over GST control) in the test with ETV1.
For GTTATC, the binding signal with FEV is 1.05 fold enrichment (6-mer frequency, TF over GST control); with ETV5, 1.12 fold enrichment (6-mer frequency, TF over GST control); with HSF1, 1.03 fold enrichment (6-mer frequency, TF over GST control); in the test with ELF4 it was 1.04 fold enrichment (6-mer frequency, TF over GST control); with ELK4, 1.22 fold enrichment (6-mer frequency, TF over GST control); with ETV2, 1.21 fold enrichment (6-mer frequency, TF over GST control). Also, the binding signal with CRX is 1.24 fold enrichment (6-mer frequency, TF over GST control).
Turning to TATCAA, the binding signal is 1.03 fold enrichment (6-mer frequency, TF over GST control) in the test with ETV5; 1.01 fold enrichment (6-mer frequency, TF over GST control) in the test with HSF1; 1.03 fold enrichment (6-mer frequency, TF over GST control) with ELF4; 1.09 fold enrichment (6-mer frequency, TF over GST control) with ELK4; 1.11 fold enrichment (6-mer frequency, TF over GST control) in the test with ETV2; 1.21 fold enrichment (6-mer frequency, TF over GST control) with CRX. The binding signal with ETV1 is 1.01 fold enrichment (6-mer frequency, TF over GST control).
In the case of TACACG, the binding signal with FEV is 1.12 fold enrichment (6-mer frequency, TF over GST control); with ETV5, 1.22 fold enrichment (6-mer frequency, TF over GST control); in the test with HSF1 it was 1.04 fold enrichment (6-mer frequency, TF over GST control); with ELF4 it was 1.14 fold enrichment (6-mer frequency, TF over GST control); with ELK4 it was 1.21 fold enrichment (6-mer frequency, TF over GST control); with ELF3, 1.15 fold enrichment (6-mer frequency, TF over GST control). Besides, the binding signal in the test with CRX was 1.1 fold enrichment (6-mer frequency, TF over GST control); with ETV1, 1.16 fold enrichment (6-mer frequency, TF over GST control).
